Our source for the growth inhibition, inhibition and outcome values is PubChem BioAssay.

A number with no mark means an inactive call. For some of these results: Entries with a potency or affinity are not part of this list. Calls of active or inactive are those of the source. Unless noted, no rule for the calls is given here.

The nature of assay [1]: antimalarial activity against Dd2 strain (AID 2302;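 active = growth inhibition above 50% at the single 2 µM test dose, taken to imply half-maximal potency below 2 µM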;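 also: 0% = DMSO untreated growth and 100% = chloroquine plus artemisinin killed control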). The settings on record: P. falciparum Dd2 in RBCs, LDH growth readout, 72 h; at 2 µM; active compounds read high.
Assay [2] can be described thus: human hepatoma cell viability loss – ATP luminescence, cytotoxicity control for P. falciparum antimalarial project, primary screen (AID 2303;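 active = inhibition above 50%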;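 also: 0% = DMSO wells and 100% = digitonin-killed cells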). The settings on record: HepG2 viability, 24-48 h, at 10 µM, active compounds read high.
Assay [3] has as its target L-lactate dehydrogenase (Plasmodium falciparum (isolate CDC / Honduras)) (UniProt Q27743). The assay is described as follows: PfLDH activity inhibition – cell lysate, 3D7 strain, counter-screen for P. falciparum growth inhibition project (AID 2304).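 Also: 0% = vehicle and 100% = reference inhibitor.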 The following applies: P. falciparum 3D7 crude extract, LDH APAD/NBT absorbance; at 2 µM; active compounds read high.
Assay [4] is described as follows: inhibition of 3D7 malaria parasite growth – strain 3D7 (AID 2306).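 Also: 0% = DMSO wells and 100% = chloroquine plus artemisinin control wells.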 The settings on record: P. falciparum 3D7 erythrocytic growth, LDH absorbance, 72 h; at 2 µM; active compounds read high.
Assay [5] addresses Calcium-dependent protein kinase 1 (Plasmodium falciparum (isolate 3D7)) (UniProt P62344). The assay is described as follows: PfCDPK1 kinase inhibitors, biochemical, TCAMS library (AID 1159585; cut-off not given, nearly all actives have IC50 up to about 0.98 µM;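 also: inhibitors leave more ATP so luminescence rises with inhibition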). The following applies: recombinant PfCDPK1, Kinase-Glo ATP depletion luminescence.
For assay [6], the target named is Plasmodium falciparum protein kinase 6 (PK6, PF3D7_1337100) (UniProt Q8IDW1). The assay is described as follows: PfPK6 kinase inhibitors, biochemical, TCAMS library (AID 1159586). The settings on record: recombinant PfPK6, Kinase-Glo ATP depletion luminescence.
Chain of Plasmodium falciparum protein kinase 6 (PK6, PF3D7_1337100) (Q8IDW1 1-305): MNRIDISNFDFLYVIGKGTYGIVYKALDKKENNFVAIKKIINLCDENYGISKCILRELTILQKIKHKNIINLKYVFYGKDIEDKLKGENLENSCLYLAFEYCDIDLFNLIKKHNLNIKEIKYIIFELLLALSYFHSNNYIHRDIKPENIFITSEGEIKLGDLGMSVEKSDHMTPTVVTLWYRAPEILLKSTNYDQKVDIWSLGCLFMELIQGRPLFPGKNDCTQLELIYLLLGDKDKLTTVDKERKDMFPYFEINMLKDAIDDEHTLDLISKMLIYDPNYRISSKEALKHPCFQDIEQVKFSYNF
The target of assay [7] is Protein kinase 7 (PK7), Plasmodium falciparum 3D7 (PF3D7_0213400) (UniProt Q7YTF7). The assay is described as follows: inhibition of Plasmodium PK7 catalytic activity – biochemical, TCAMS antimalarial set, Kinase-Glo luminescence (AID 1159587). The settings on record: recombinant PfPK7, Kinase-Glo ATP depletion luminescence.
Chain of Protein kinase 7 (PK7), Plasmodium falciparum 3D7 (PF3D7_0213400) (Q7YTF7 1-343): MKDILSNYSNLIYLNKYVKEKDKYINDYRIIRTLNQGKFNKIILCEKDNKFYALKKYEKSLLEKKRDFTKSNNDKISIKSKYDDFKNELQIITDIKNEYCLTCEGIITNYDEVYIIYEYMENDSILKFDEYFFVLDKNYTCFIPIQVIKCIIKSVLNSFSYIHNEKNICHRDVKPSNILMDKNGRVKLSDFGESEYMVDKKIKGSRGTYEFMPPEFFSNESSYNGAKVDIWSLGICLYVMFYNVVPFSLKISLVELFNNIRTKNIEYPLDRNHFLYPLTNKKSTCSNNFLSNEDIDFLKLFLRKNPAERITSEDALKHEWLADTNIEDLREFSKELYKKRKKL
In assay [8] the target is Calcium-dependent protein kinase 4 (Plasmodium falciparum (isolate 3D7)) (UniProt Q8IBS5). The assay is described as follows: PfCDPK4 kinase inhibitors, biochemical, TCAMS library (AID 1159588; cut-off not given, nearly all actives have IC50 up to about 0.91 µM). The settings on record: recombinant PfCDPK4, Kinase-Glo ATP depletion luminescence.
Chain of Calcium-dependent protein kinase 4 (Plasmodium falciparum (isolate 3D7)) (Q8IBS5 whole entry, looked up): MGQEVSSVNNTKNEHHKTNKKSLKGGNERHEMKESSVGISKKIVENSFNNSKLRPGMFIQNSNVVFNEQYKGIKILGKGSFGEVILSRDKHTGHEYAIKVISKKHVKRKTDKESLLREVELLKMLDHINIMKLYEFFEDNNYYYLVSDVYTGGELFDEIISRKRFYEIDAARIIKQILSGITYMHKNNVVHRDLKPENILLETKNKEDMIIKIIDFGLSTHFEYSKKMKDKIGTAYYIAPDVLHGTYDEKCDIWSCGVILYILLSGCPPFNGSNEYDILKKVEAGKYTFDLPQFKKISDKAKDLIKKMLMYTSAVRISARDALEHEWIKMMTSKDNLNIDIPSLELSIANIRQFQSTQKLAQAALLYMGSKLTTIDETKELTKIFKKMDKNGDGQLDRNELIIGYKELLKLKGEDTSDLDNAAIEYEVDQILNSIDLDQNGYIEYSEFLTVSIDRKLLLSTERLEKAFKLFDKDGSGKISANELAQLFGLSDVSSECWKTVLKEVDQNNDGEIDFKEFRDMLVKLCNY

Chain of L-lactate dehydrogenase (Plasmodium falciparum (isolate CDC / Honduras)) (Q27743 whole entry, looked up): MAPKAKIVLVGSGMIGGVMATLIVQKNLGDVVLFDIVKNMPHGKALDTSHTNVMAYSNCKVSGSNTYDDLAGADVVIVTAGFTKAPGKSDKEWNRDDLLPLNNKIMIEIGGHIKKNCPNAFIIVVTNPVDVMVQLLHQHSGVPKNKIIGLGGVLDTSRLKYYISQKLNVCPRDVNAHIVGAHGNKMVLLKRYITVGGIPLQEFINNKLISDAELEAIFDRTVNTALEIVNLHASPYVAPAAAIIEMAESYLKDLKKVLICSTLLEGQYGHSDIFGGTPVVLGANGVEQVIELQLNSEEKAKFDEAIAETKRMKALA
Chain of Calcium-dependent protein kinase 1 (Plasmodium falciparum (isolate 3D7)) (P62344 whole entry, looked up): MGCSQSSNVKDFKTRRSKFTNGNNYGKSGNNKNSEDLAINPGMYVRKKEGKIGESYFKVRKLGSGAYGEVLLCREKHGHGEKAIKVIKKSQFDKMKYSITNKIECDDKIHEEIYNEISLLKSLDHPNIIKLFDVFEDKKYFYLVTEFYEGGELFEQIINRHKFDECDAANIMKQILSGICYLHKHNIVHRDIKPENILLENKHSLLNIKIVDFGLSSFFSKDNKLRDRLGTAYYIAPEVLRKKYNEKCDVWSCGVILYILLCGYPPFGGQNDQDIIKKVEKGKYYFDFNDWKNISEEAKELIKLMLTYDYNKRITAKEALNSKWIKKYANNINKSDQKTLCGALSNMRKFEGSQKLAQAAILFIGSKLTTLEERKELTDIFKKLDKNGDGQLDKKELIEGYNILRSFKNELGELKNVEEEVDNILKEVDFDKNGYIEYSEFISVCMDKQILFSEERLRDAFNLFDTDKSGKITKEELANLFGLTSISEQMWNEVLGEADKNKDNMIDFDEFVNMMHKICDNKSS

Consider `COc1ccc(C(=O)Nc2cc(Cl)c3c(c2)C2CCCN2CC3)cc1C(F)(F)F` (stereo not given), for which the growth inhibition was 33% in assay [1] and 99% (active) in assay [4]. The inhibition in assay [2] was 35%; in assay [3], -1%. Further, the outcome in assay [5], in assay [6], in assay [7] and in assay [8] was inactive.
In the case of `CCCCN(CCCC)C(=NCCCCCCN=C(/N=C(/N)Nc1ccc(Cl)cc1)N(CCCC)CCCC)/N=C(/N)Nc1ccc(Cl)cc1`, the values for the growth inhibition in assay [1] and in assay [4] were 72% (active) and 81% (active), respectively. Also, the figures for the inhibition in assay [2] and in assay [3] were -1% and -5%, respectively. In addition, the result in assay [5], in assay [6], in assay [7] and in assay [8] was inactive.
`NC1=NC(Cc2ccccc2)(c2ccncc2)C(=O)N1CCCc1ccccc1` (stereo not given): the results for the growth inhibition in assay [1] and in assay [4] were 1% and 86% (active), respectively. Also, the inhibition in assay [2] is 1%; in assay [3], 3%. Moreover, the result in assay [5], in assay [6], in assay [7] and in assay [8] was inactive.
In the case of `Cc1nn(-c2ccccc2)nc1C(=O)N(Cc1ccc(-c2ccc(CNCCc3ccc(S(C)(=O)=O)cc3)cn2)cc1)C(C)CN(C)C` (stereo not given), the values for the growth inhibition in assay [1] and in assay [4] were 87% (active) and 101% (active), respectively. The inhibition in assay [2] is 25%; in assay [3], -8%. In addition, the result in assay [5], in assay [6], in assay [7] and in assay [8] was inactive.
Regarding `Cc1cccc(OCC2CCN(c3ncc(C(=O)NC4CC4)cc3Cl)CC2)c1`, the growth inhibition was 78% (active) in assay [1] and 90% (active) in assay [4]. For the same compound, the values for the inhibition in assay [2] and in assay [3] were -4% and -2%, respectively. Also, the result in assay [5], in assay [6], in assay [7] and in assay [8] was inactive.
Consider `CCNc1cc(C(=O)N[C@@H](Cc2ccccc2Cl)[C@H](O)CNC2CCCCC2)cc(N2CCCCS2(=O)=O)c1`, for which the values for the growth inhibition in assay [1] and in assay [4] were 97% (active) and 99% (active), respectively. Moreover, the results for the inhibition in assay [2] and in assay [3] were 6% and 0%, respectively. Moreover, the outcome in assay [5], in assay [6], in assay [7] and in assay [8] was inactive.
For the compound `Nc1ncc(-c2ccccc2)cc1-c1nc2cc(Cl)c(F)cc2[nH]1`, the growth inhibition was 91% (active) in assay [1] and 101% (active) in assay [4]. Also, the figures for the inhibition in assay [2] and in assay [3] were 37% and 1%, respectively. The outcome in assay [5], in assay [6], in assay [7] and in assay [8] was inactive.
Regarding `O=C(Nc1ccc2c(c1)OCO2)c1cc(-c2cccnc2)nc2ccc(Cl)cc12`, the growth inhibition in assay [1] was 41%; in assay [4] it was 89% (active). Moreover, the inhibition in assay [2] is 9%; in assay [3] it was -3%. For the same compound, the outcome in assay [5], in assay [6], in assay [7] and in assay [8] was inactive.
`CC(C)CCNC(=O)C1Cc2c([nH]c3cc(Br)ccc23)C2(CCN(CCc3ccccc3)CC2)N1` (stereo not given): the growth inhibition is 48% in assay [1] and 97% (active) in assay [4]. The inhibition in assay [2] is 14%; in assay [3], -1%. For the same compound, the result in assay [5], in assay [6], in assay [7] and in assay [8] was inactive.
Turning to `FC(F)(F)c1ccc2nc(-c3ccc(-c4cccc(CNCCN5CCNCC5)c4)s3)[nH]c2c1`, the figures for the growth inhibition in assay [1] and in assay [4] were 39% and 91% (active), respectively. In addition, the inhibition is 22% in assay [2] and 5% in assay [3]. The outcome in assay [5], in assay [6], in assay [7] and in assay [8] was inactive.
`COc1ccc(NC(=O)[C@H](Cc2ccccc2)Nc2cc(C)nc(NCCN3CCCC3)n2)cc1`: the growth inhibition in assay [1] was 3%; in assay [4], 97% (active). The inhibition in assay [2] was 15%; in assay [3], -2%. Also, the result in assay [5], in assay [6], in assay [7] and in assay [8] was inactive.
With `COc1cc2ncnc(Nc3ccc4nc(-c5ccccc5)[nH]c4c3)c2cc1OC`, the growth inhibition in assay [1] was 32%; in assay [4] it was 92% (active). Moreover, the results for the inhibition in assay [2] and in assay [3] were 15% and -5%, respectively. Besides, the outcome in assay [5], in assay [6], in assay [7] and in assay [8] was inactive.
In the case of `CN1CCCC1CCNCc1ccc(-c2ccc(CNCCc3ccccc3)cn2)cc1` (stereo not given), the growth inhibition in assay [1] was 99% (active); in assay [4], 101% (active). The inhibition in assay [2] is 25%; in assay [3], 2%. Further, the result in assay [5], in assay [6], in assay [7] and in assay [8] was inactive.
For the compound `O=C(/C=C/c1ccc(Cl)c(Cl)c1)NCCCCCN1CCC(NC(=S)Nc2ccc(Cl)c(Cl)c2)CC1`, the growth inhibition in assay [1] was 65% (active); in assay [4], 99% (active). The inhibition in assay [2] is 29%; in assay [3], 2%. For the same compound, the result in assay [5], in assay [6], in assay [7] and in assay [8] was inactive.
For `CCN(CCCN1CCCCC1)c1cc(C)nc(Nc2ccc(C(F)(F)F)cc2)n1`, the growth inhibition in assay [1] was 99% (active); in assay [4] it was 102% (active). The results for the inhibition in assay [2] and in assay [3] were 26% and -3%, respectively. For the same compound, the result in assay [5], in assay [6], in assay [7] and in assay [8] was inactive.
For the compound `Nc1nc2c(c(=O)[nH]1)-c1cccc(Br)c1CC2`, the growth inhibition in assay [1] was -3%; in assay [4] it was 97% (active). Besides, the inhibition was 66% (active) in assay [2] and 0% in assay [3]. Moreover, the outcome in assay [5], in assay [6], in assay [7] and in assay [8] was inactive.
In the case of `c1cc(C2=N[C@H]3CCCC[C@@H]3N2)ccc1OCCCCCOc1ccc(C2=N[C@@H]3CCCC[C@H]3N2)cc1`, the growth inhibition is 23% in assay [1] and 101% (active) in assay [4]. For the same compound, the inhibition in assay [2] is 80% (active); in assay [3] it was -5%. Also, the outcome in assay [5], in assay [6], in assay [7] and in assay [8] was inactive.
As to `CC(=O)Nc1nc(-c2ccccc2)[nH]c1C(N)=O`, the growth inhibition in assay [1] is -2%; in assay [4], 99% (active). The inhibition in assay [2] is 10%; in assay [3] it was 4%. Moreover, the result in assay [5], in assay [6], in assay [7] and in assay [8] was inactive.
Take `CC(=O)c1cccc(NC(=O)N2CCCN(CCCCCNC(=O)/C=C/c3ccc(Cl)c(Cl)c3)CC2)c1`: the results for the growth inhibition in assay [1] and in assay [4] were 0% and 93% (active), respectively. Moreover, the results for the inhibition in assay [2] and in assay [3] were 13% and -5%, respectively. Also, the outcome in assay [5], in assay [6], in assay [7] and in assay [8] was inactive.
As for `COc1ccc(-c2ccc(NC(=O)c3ccc(C#N)cc3)cc2)cc1CN1CCN(C)CC1`, the growth inhibition is 49% in assay [1] and 93% (active) in assay [4]. For the same compound, the inhibition was 21% in assay [2] and 1% in assay [3]. Besides, the result in assay [5], in assay [6], in assay [7] and in assay [8] was inactive.
